Reference: PubChem BioAssay AID2590 (National Center for Advancing Translational Sciences (NCATS), 2010)
Inconclusive results are not listed. The source made the active and inactive calls. Calls come from the whole dose curve; as a rule, active = well fitted curve in the direction sought with a large enough effect; inconclusive = small, poorly fitted or top-dose-only effect, or another doubt; inactive = no such curve, though single readings can be large or run the other way.
Potency is the fitted concentration of half-maximal effect.
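Throughout, for Potency: enzyme source is Gaucher patient spleen homogenate not purified recombinant protein.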

The compounds below were run against Lysosomal acid glucosylceramidase (Homo sapiens) (UniProt P04062) (assay: qHTS Assay for Inhibitors and Activators of N370S glucocerebrosidase as a Potential Chaperone Treatment of Gaucher Disease: Primary Screen Confirmation). Details: N370S glucocerebrosidase enzyme activity, fluorogenic substrate; series mostly up to 54 µM.
Lysosomal acid glucosylceramidase (Homo sapiens), sequence (P04062 whole entry N409S): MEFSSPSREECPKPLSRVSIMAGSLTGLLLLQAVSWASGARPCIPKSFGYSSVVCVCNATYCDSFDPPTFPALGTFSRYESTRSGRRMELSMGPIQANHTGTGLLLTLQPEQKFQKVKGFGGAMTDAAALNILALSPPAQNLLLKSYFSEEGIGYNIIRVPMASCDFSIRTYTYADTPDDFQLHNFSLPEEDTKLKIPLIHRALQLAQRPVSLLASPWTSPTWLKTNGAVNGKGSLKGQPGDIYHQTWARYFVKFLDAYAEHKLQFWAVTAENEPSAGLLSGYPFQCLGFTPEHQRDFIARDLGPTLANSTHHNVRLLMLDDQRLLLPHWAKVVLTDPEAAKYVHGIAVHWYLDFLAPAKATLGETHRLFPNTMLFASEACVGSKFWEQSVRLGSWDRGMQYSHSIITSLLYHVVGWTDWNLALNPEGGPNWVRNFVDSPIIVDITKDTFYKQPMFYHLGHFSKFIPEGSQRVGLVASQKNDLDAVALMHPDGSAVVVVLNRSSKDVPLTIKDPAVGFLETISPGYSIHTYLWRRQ
Outline: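 Patient-spleen homogenate carrying N370S GC (27 ug) in pH 5.0 citrate buffer with 0.01% Tween-20, 1 mM 4-methylumbelliferyl-beta-glucoside, 40 min at 37C; fluorescence 365/440 nm after NaOH/glycine stop; AC50 from Hill fits.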
`O=S(=O)(Cc1ccccc1)N1CCN(c2nc(-c3cccs3)nc3ccccc23)CC1` was tested, and the Potency was 2.25 µM (active). With `CN1CCOc2cc(S(=O)(=O)N3CCN(c4nc(-c5cccs5)nc5ccccc45)CC3)ccc21` the Potency was 0.58 µM (active). For `O=S(=O)(c1ccc2ccccc2c1)N1CCN(c2nc(-c3ccccc3)nc3ccccc23)CC1`, the Potency was 4.61 µM (active). In the case of `Cc1ccc(Nc2cc(C)nc(-c3ccccc3)n2)cc1`, the Potency is reported as 4.11 µM (active). With `Cc1cccn2c(=O)c3cc(C(=O)NCCc4ccccc4)sc3nc12` the Potency was “inactive”. In the case of `Cc1cccc(NC(=O)Nc2cccc(C#N)c2)n1`, the Potency is reported as “inactive”. With `c1ccc(CNc2nc(-c3ccccc3)nc3ccccc23)cc1` the Potency was 10.1 µM (active). In the case of `N=c1c2c(-c3ccccc3)c(-c3ccccc3)n(Cc3ccco3)c2ncn1CCCn1ccnc1`, the Potency is reported as 12.6 µM (active). `Cc1ccc(S(=O)(=O)N2CCN(c3nc(-c4cccs4)nc4c3ncn4COC(=O)C(C)(C)C)CC2)cc1` was tested, and the Potency was “inactive”. In the case of `CCOC(=O)c1ccc(S(=O)(=O)N2CCN(c3nc(-c4cccs4)nc4ccccc34)CC2)cc1`, the Potency is reported as 0.819 µM (active). `CCc1ccc(NC(=O)CN(c2ccc(OC)cc2)S(=O)(=O)c2c(C)[nH]c(=O)[nH]c2=O)cc1` was tested, and the Potency was 6.51 µM (active). `CC(=O)c1ccc(S(=O)(=O)N2CCN(c3nc(-c4cccs4)nc4ccccc34)CC2)cc1` was tested, and the Potency was 1.79 µM (active). `Cc1ccc(S(=O)(=O)N2CCN(c3nc(-c4ccc(CN5CCNCC5)s4)nc4ccccc34)CC2)cc1` was tested, and the Potency was 12.7 µM (active). With `Cc1ccc(S(=O)(=O)N(C)CCN(C)c2nc(-c3cccs3)nc3ccccc23)cc1` the Potency was 2.25 µM (active).
